Experimental data taken from ChEMBL document CHEMBL1961873, “Compounds: GSK PKIS; Assays: Nanosyn kinase panel” (2012).

molecular target: Insulin-like growth factor 1 receptor (Homo sapiens) (UniProt P08069); details: at 0.1 µM
Sequence (P08069 31-736 limits assumed): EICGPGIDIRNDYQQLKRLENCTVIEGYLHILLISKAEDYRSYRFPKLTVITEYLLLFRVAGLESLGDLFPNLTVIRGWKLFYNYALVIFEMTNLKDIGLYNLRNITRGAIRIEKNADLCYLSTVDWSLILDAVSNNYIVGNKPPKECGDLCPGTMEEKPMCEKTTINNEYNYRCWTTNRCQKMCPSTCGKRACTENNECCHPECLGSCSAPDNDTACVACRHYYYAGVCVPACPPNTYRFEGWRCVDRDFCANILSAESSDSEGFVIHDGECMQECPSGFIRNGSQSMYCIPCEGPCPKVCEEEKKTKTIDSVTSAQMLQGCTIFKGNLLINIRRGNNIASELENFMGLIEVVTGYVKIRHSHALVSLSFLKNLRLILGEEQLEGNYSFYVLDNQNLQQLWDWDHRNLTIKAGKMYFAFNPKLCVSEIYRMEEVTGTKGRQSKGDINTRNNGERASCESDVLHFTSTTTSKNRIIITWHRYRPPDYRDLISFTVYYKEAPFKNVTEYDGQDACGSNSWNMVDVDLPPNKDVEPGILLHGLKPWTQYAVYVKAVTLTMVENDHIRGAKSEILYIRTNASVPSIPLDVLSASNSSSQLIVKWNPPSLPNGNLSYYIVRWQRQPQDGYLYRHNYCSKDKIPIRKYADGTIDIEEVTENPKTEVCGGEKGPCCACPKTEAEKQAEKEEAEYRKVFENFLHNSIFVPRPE
Sequence (P08069 741-1367 limits assumed): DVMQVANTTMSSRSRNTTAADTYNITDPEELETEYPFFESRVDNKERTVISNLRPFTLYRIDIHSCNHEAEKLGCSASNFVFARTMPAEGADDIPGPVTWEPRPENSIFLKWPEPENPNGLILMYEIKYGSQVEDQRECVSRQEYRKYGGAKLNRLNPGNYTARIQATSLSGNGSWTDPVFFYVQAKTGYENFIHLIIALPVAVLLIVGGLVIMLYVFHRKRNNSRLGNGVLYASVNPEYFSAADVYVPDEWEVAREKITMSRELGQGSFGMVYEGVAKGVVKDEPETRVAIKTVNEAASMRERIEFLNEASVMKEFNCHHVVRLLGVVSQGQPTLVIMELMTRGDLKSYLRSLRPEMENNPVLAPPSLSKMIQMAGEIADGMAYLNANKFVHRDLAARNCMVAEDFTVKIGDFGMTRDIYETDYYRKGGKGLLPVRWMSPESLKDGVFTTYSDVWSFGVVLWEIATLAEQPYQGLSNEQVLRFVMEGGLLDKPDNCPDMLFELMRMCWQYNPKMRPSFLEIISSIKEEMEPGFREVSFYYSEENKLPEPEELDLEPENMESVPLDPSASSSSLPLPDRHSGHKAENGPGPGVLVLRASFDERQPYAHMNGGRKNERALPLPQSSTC

Question: For `COc1ccc(CNC(=O)c2ccc(-c3cc(-c4nnc(C)o4)ccc3C)cc2)cc1`, which inhibition is on record?
Answer: -2.65%

Question: With `Fc1ccc(-c2cc(-c3c[nH]nc3-c3ccccn3)ccn2)cc1` as the compound, how does the inhibition read?
Answer: 0.26%

Question: How did the inhibition turn out when `CS(=O)(=O)CCNCc1ccc(-c2ccc3ncnc(Nc4ccc(OCc5ccccc5)c(C(F)(F)F)c4)c3c2)o1` was run?
Answer: -0.48%

Question: Which inhibition does the source give for `COc1ccc2c(-c3ccnc(Nc4cccc(OC(F)(F)F)c4)n3)cnn2n1` here?
Answer: 3.31%

Question: With `c1ccc(-c2nc3n(c2-c2ccc4c(c2)OCO4)CCC3)nc1` as the compound, how does the inhibition read?
Answer: 9.41%

Question: Which inhibition does the source give for `COc1ccc(-c2cc(-c3c[nH]nc3-c3ccccn3)ccn2)cc1` here?
Answer: 3.75%

Question: `COc1ccc(-c2cc3c(N)ncnc3o2)cc1` was tested. Which inhibition did it give?
Answer: -3.63%

Question: With `FC(F)(F)c1cccc(-c2nn3ncccc3c2-c2ccnc(Nc3ccc4c(c3)OCCO4)n2)c1` as the compound, how does the inhibition read?
Answer: -0.53%

Question: How did the inhibition turn out when `N#Cc1c(NC(=O)CN2CCOCC2)sc2c1CCCC2` was run?
Answer: 4.81%

Question: Which inhibition does the source give for `COC(=O)Nc1nc2ccc(Oc3ccc(NC(=O)Nc4cccc(Cl)c4)cc3)cc2[nH]1` here?
Answer: 3.52%

Question: Which inhibition does the source give for `CN1CCC(n2cnc(-c3ccc(F)cc3)c2-c2ccnc(Nc3ccccc3)n2)CC1` here?
Answer: 1.01%

Question: For `Clc1ccc(-c2nn3ncccc3c2-c2ccnc(Nc3ccccc3)n2)cc1`, which inhibition is on record?
Answer: 3.71%

Question: `COc1ccc(-c2nn3ncccc3c2-c2ccnc(Nc3ccc4c(c3)OCCO4)n2)cc1` was tested. Which inhibition did it give?
Answer: -3.1%

Question: With `Nc1nc(-c2ccc(F)cc2)c(-c2ccc3ncccc3n2)s1` as the compound, how does the inhibition read?
Answer: 4.9%

Question: For `COc1ccc2[nH]c3c4[nH]c5ccc(OC)cc5c4c4c(c3c2c1)C(=O)NC4=O`, which inhibition is on record?
Answer: 5.28%

Question: With `Cc1ccc(O)cc1Nc1ccnc2cc(-c3ccccn3)ccc12` as the compound, how does the inhibition read?
Answer: 5.77%

Question: For `NS(=O)(=O)c1ccc(N/N=C2\C(=O)Nc3ccc4ncccc4c32)cc1`, which inhibition is on record?
Answer: 1.63%

Question: With `CCN1CCC(CC(=O)Nc2n[nH]c3nnc(-c4cccc(F)c4F)cc23)CC1` as the compound, how does the inhibition read?
Answer: 0.88%

Question: For `COc1cccc(-c2c[nH]c3c(N/N=C/c4ccncc4)ncnc23)c1`, which inhibition is on record?
Answer: 0.05%

Question: With `NC(=O)c1sc(-n2cnc3ccc(C(F)(F)F)cc32)cc1OCc1ccccc1Br` as the compound, how does the inhibition read?
Answer: 3.3%

Question: `CC(C)COC(=O)c1ccc2c(c1)/C(=C/Nc1ccc(S(N)(=O)=O)cc1)C(=O)N2` was tested. Which inhibition did it give?
Answer: 0.52%

Question: `CCn1c(-c2nonc2N)nc2cnc(Oc3cccc(NC(=O)c4ccc(N(C)C)cc4)c3)cc21` was tested. Which inhibition did it give?
Answer: -0.26%

Question: How did the inhibition turn out when `Fc1cccc(COc2ccc(Nc3ncnc4sc(-c5ccco5)cc34)cc2Cl)c1` was run?
Answer: 0.23%

Question: For `CC(=O)NCc1cccc(C#Cc2cncnc2Nc2ccc(OCc3cccc(F)c3)c(Cl)c2)c1`, which inhibition is on record?
Answer: 0.82%

Question: Which inhibition does the source give for `CS(=O)(=O)CCNCc1coc(-c2ccc3ncnc(Nc4ccc(OCc5ccccc5)cc4)c3c2)c1` here?
Answer: 0.62%

Question: For `Cc1ccc2c(-c3ccnc(Nc4ccccc4)n3)c(-c3ccc(F)cc3)nn2n1`, which inhibition is on record?
Answer: 1.92%

Question: For `O=S(=O)(CCNCc1ccc(-c2ccc3ncnc(Nc4ccc(OCc5cccc(F)c5)c(Cl)c4)c3c2)o1)c1ccccc1`, which inhibition is on record?
Answer: 4.87%

Question: How did the inhibition turn out when `CCNC(=O)O[C@H]1CN[C@H](C#Cc2cc3ncnc(Nc4ccc(OCc5cccc(F)c5)c(Cl)c4)c3s2)C1` was run?
Answer: 3.27%

Question: Which inhibition does the source give for `c1ccc(COc2ccc(Nc3ncnc4ccc(-c5ccco5)cc34)cc2)cc1` here?
Answer: -0.83%

Question: How did the inhibition turn out when `COC(=O)c1sc(-n2cnc3cc(OC)c(OC)cc32)cc1OCc1ccccc1C(F)(F)F` was run?
Answer: 0.42%

Question: For `Cc1cccc2c1NC(=O)/C2=N\Nc1ccc(S(N)(=O)=O)cc1`, which inhibition is on record?
Answer: 1.39%

Question: Which inhibition does the source give for `CC(=O)Nc1cccc(C#Cc2cncnc2Nc2ccc(OCc3cccc(F)c3)c(Cl)c2)c1` here?
Answer: 1.84%

Question: With `CCn1c(-c2nonc2N)nc2ccccc21` as the compound, how does the inhibition read?
Answer: 4.98%

molecular target: Insulin-like growth factor 1 receptor (Homo sapiens) (UniProt P08069); details: at 1 µM

Question: How did the inhibition turn out when `COc1ccc(CNC(=O)c2ccc(-c3cc(-c4nnc(C)o4)ccc3C)cc2)cc1` was run?
Answer: 0.47%

Question: How did the inhibition turn out when `Fc1ccc(-c2cc(-c3c[nH]nc3-c3ccccn3)ccn2)cc1` was run?
Answer: 1.04%

Question: With `CS(=O)(=O)CCNCc1ccc(-c2ccc3ncnc(Nc4ccc(OCc5ccccc5)c(C(F)(F)F)c4)c3c2)o1` as the compound, how does the inhibition read?
Answer: -0.18%

Question: How did the inhibition turn out when `COc1ccc2c(-c3ccnc(Nc4cccc(OC(F)(F)F)c4)n3)cnn2n1` was run?
Answer: 5.36%

Question: With `c1ccc(-c2nc3n(c2-c2ccc4c(c2)OCO4)CCC3)nc1` as the compound, how does the inhibition read?
Answer: 8.89%

Question: For `COc1ccc(-c2cc(-c3c[nH]nc3-c3ccccn3)ccn2)cc1`, which inhibition is on record?
Answer: 3.01%

Question: `COc1ccc(-c2cc3c(N)ncnc3o2)cc1` was tested. Which inhibition did it give?
Answer: -0.91%

Question: With `FC(F)(F)c1cccc(-c2nn3ncccc3c2-c2ccnc(Nc3ccc4c(c3)OCCO4)n2)c1` as the compound, how does the inhibition read?
Answer: 1.37%

Question: With `N#Cc1c(NC(=O)CN2CCOCC2)sc2c1CCCC2` as the compound, how does the inhibition read?
Answer: 5.33%

Question: Which inhibition does the source give for `COC(=O)Nc1nc2ccc(Oc3ccc(NC(=O)Nc4cccc(Cl)c4)cc3)cc2[nH]1` here?
Answer: 2.1%

Question: `CN1CCC(n2cnc(-c3ccc(F)cc3)c2-c2ccnc(Nc3ccccc3)n2)CC1` was tested. Which inhibition did it give?
Answer: 1.68%

Question: How did the inhibition turn out when `Clc1ccc(-c2nn3ncccc3c2-c2ccnc(Nc3ccccc3)n2)cc1` was run?
Answer: 5.4%

Question: With `COc1ccc(-c2nn3ncccc3c2-c2ccnc(Nc3ccc4c(c3)OCCO4)n2)cc1` as the compound, how does the inhibition read?
Answer: 7.28%

Question: Which inhibition does the source give for `Nc1nc(-c2ccc(F)cc2)c(-c2ccc3ncccc3n2)s1` here?
Answer: 24.4%

Question: For `COc1ccc2[nH]c3c4[nH]c5ccc(OC)cc5c4c4c(c3c2c1)C(=O)NC4=O`, which inhibition is on record?
Answer: 4.22%

Question: Which inhibition does the source give for `Cc1ccc(O)cc1Nc1ccnc2cc(-c3ccccn3)ccc12` here?
Answer: 4.82%

Question: `NS(=O)(=O)c1ccc(N/N=C2\C(=O)Nc3ccc4ncccc4c32)cc1` was tested. Which inhibition did it give?
Answer: 13.7%

Question: How did the inhibition turn out when `CCN1CCC(CC(=O)Nc2n[nH]c3nnc(-c4cccc(F)c4F)cc23)CC1` was run?
Answer: 2.99%

Question: `COc1cccc(-c2c[nH]c3c(N/N=C/c4ccncc4)ncnc23)c1` was tested. Which inhibition did it give?
Answer: 2.22%

Question: How did the inhibition turn out when `NC(=O)c1sc(-n2cnc3ccc(C(F)(F)F)cc32)cc1OCc1ccccc1Br` was run?
Answer: 1.19%

Question: With `CC(C)COC(=O)c1ccc2c(c1)/C(=C/Nc1ccc(S(N)(=O)=O)cc1)C(=O)N2` as the compound, how does the inhibition read?
Answer: 1.72%

Question: `CCn1c(-c2nonc2N)nc2cnc(Oc3cccc(NC(=O)c4ccc(N(C)C)cc4)c3)cc21` was tested. Which inhibition did it give?
Answer: 0.33%

Question: Which inhibition does the source give for `Fc1cccc(COc2ccc(Nc3ncnc4sc(-c5ccco5)cc34)cc2Cl)c1` here?
Answer: 0.87%

Question: `CC(=O)NCc1cccc(C#Cc2cncnc2Nc2ccc(OCc3cccc(F)c3)c(Cl)c2)c1` was tested. Which inhibition did it give?
Answer: 1.07%

Question: For `CS(=O)(=O)CCNCc1coc(-c2ccc3ncnc(Nc4ccc(OCc5ccccc5)cc4)c3c2)c1`, which inhibition is on record?
Answer: 2.16%

Question: Which inhibition does the source give for `Cc1ccc2c(-c3ccnc(Nc4ccccc4)n3)c(-c3ccc(F)cc3)nn2n1` here?
Answer: 5.18%

Question: With `O=S(=O)(CCNCc1ccc(-c2ccc3ncnc(Nc4ccc(OCc5cccc(F)c5)c(Cl)c4)c3c2)o1)c1ccccc1` as the compound, how does the inhibition read?
Answer: 7.55%

Question: Which inhibition does the source give for `CCNC(=O)O[C@H]1CN[C@H](C#Cc2cc3ncnc(Nc4ccc(OCc5cccc(F)c5)c(Cl)c4)c3s2)C1` here?
Answer: 2.91%

Question: How did the inhibition turn out when `c1ccc(COc2ccc(Nc3ncnc4ccc(-c5ccco5)cc34)cc2)cc1` was run?
Answer: -0.77%

Question: For `COC(=O)c1sc(-n2cnc3cc(OC)c(OC)cc32)cc1OCc1ccccc1C(F)(F)F`, which inhibition is on record?
Answer: 0.25%

Question: How did the inhibition turn out when `Cc1cccc2c1NC(=O)/C2=N\Nc1ccc(S(N)(=O)=O)cc1` was run?
Answer: 2.37%

Question: Which inhibition does the source give for `CC(=O)Nc1cccc(C#Cc2cncnc2Nc2ccc(OCc3cccc(F)c3)c(Cl)c2)c1` here?
Answer: 2.53%

Question: `CCn1c(-c2nonc2N)nc2ccccc21` was tested. Which inhibition did it give?
Answer: 6.36%
